Results taken from the supplement of paper PMC3334620.
The full ranking holds about 33,000 sequences; the median of “E-score (-0.5 to 0.5)” is about -0.012, and the highest 2% start at about 0.29. This is one part of a sample in which the highest values are shown more often than they occur.

target: T1, Ybr033w (UniProt P38073); experiment: PBM E-score (8-mer binding enrichment) (E-score (-0.5 to 0.5)); higher = stronger / more preferred TF binding; details: protein concentration: 200 nM; construct: GST-full length
T1 sequence: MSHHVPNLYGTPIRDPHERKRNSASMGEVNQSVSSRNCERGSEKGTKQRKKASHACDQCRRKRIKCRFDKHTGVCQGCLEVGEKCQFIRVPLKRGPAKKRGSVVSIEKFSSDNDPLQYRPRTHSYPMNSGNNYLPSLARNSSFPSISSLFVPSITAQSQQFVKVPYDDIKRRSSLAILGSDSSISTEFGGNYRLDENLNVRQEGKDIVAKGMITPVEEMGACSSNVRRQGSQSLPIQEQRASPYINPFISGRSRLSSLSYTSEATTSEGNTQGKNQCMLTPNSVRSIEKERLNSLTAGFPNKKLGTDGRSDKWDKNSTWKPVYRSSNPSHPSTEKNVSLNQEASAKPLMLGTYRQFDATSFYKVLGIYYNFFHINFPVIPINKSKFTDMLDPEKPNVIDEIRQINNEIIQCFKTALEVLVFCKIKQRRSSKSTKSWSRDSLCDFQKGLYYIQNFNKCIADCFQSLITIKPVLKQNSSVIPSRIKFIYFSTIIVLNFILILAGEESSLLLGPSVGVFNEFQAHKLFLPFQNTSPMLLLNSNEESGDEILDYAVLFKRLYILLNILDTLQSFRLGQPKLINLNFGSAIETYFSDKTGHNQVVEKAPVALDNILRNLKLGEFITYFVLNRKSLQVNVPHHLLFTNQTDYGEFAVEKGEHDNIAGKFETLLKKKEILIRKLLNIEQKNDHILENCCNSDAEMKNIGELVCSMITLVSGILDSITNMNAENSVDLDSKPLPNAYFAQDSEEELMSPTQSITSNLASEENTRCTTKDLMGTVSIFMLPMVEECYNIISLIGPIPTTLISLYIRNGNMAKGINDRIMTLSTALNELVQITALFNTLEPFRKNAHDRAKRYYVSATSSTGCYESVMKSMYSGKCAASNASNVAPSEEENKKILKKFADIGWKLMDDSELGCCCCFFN
In short: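 Universal all-10-mer Agilent arrays, double-stranded by primer extension on fresh or once-stripped slides, were probed with about 100-200 nM GST-tagged yeast transcription factors made by PURExpress. Fluorescent anti-GST detected bound protein, and masliner normalised the scans. E-scores from the Universal PBM Analysis Suite were given to each ungapped eight-base word pooled with its reverse complement.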

| Sequence | PBM E-score |
| --- | --- |
| ATGGAACA | 0.182 |
| GTACAGAC | -0.1 |
| CGGGAAAA | 0.298 |
| AATAAAAG | 0.0821 |
| TATTTTAA | 0.26 |
| CTGGAAAA | 0.377 |
| ATGAGGGG | -0.206 |
| ATAATCTG | 0.117 |
| CGAGAGAC | -0.188 |
| ATATATAA | 0.332 |
| AGCTCTGA | -0.0863 |
| CAATAATG | 0.137 |
| GATATTGA | 0.177 |
| ATATTTGC | 0.222 |
| AAAAAAAA | 0.353 |
| ACTACTAT | 0.328 |
| GGTAATAA | 0.228 |
| AGTCACCG | -0.104 |
| AAAAAGTT | 0.314 |
| CTACTAAC | 0.222 |
| AACCTGCC | -0.0858 |
| AAATTGAA | 0.127 |
| AGGTAGAC | -0.212 |
| CAGATCGC | -0.164 |
| GACGCAGA | -0.127 |

| Sequence | PBM E-score |
| --- | --- |
| AGGACGGC | -0.235 |
| TCTCGACA | 0.0966 |
| AGATCTGA | -0.108 |
| CAAGAGGC | -0.144 |
| ATATAAAA | 0.242 |
| CGGGAATA | 0.246 |
| AACTACTA | 0.298 |
| TAAATTAA | 0.283 |
| AAAATCCA | 0.339 |
| CTGATAAG | 0.126 |
| GTAGTAAA | 0.188 |
| ATAATCGG | 0.162 |
| AATATTTG | 0.232 |
| GGTGGTAC | -0.231 |
| ATTGAATA | 0.305 |
| CTATTTCC | 0.276 |
| TCGGATAA | 0.335 |
| AGTACAAA | 0.114 |
| ACGGACGT | -0.144 |
| AATCTGGG | 0.00147 |
| AATGTCAA | 0.00312 |
| AGTAGACT | -0.0063 |
| ATTAGATC | 0.0257 |
| GAATATAA | 0.131 |
| AAAGCTTC | -0.0172 |

| Sequence | PBM E-score |
| --- | --- |
| ATACTTTG | 0.297 |
| AATACTTC | 0.21 |
| ACGGAACC | -0.0347 |
| CAGGTAGA | -0.138 |
| ATCAATAG | 0.178 |
| ATTACAAA | 0.318 |
| CGGAACCA | 0.141 |
| AGCTTATG | 0.0568 |
| AAAGATCC | 0.3 |
| CATATTTA | 0.28 |
| ATAATATA | 0.321 |
| AACGCTTG | -0.194 |
| AAGGTTTG | 0.227 |
| AGGATTCA | 0.114 |
| GCCGTTTA | 0.0411 |
| CTAGTAAA | 0.242 |
| AGATAATC | 0.306 |
| ATAGATTG | 0.107 |
| CCGACCAA | -0.0529 |
| GATAATCC | 0.375 |
| GTCCTTCA | -0.0408 |
| ACTAGGGA | -0.159 |
| AACATCAA | 0.319 |
| AACGGCTC | -0.0166 |
| GAGAGCTC | -0.197 |

| Sequence | PBM E-score |
| --- | --- |
| GGAACATA | 0.313 |
| ATTATTCA | 0.231 |
| GATAAAGA | 0.154 |
| ATTGAAAC | 0.164 |
| CTATCTGC | -0.0829 |
| CGGGTAGA | -0.0322 |
| CCCCCCCC | -0.45 |
| ACATTAAT | 0.235 |
| ATGGCCTG | -0.16 |
| AATAATGA | 0.247 |
| ACATATTA | 0.349 |
| CTTTGTTC | 0.111 |
| AGAAGAAA | 0.0907 |
| GAGTAATA | 0.334 |
| GGTATTTA | 0.125 |
| AAAGCTTG | 0.147 |
| TGGCCTAA | -0.088 |
| TTAATAAA | 0.381 |
| ATAAATAG | 0.254 |
| TGTATACA | 0.341 |
| CAAAAATG | 0.157 |
| CTATCAGA | -0.0376 |
| AGAAATTG | 0.281 |
| CTGTTAAA | 0.109 |
| ACATTAAA | 0.225 |

| Sequence | PBM E-score |
| --- | --- |
| GACGGTTA | -0.192 |
| AGAACAAT | 0.209 |
| ATTATCCG | 0.469 |
| CTCATCAG | 0.0236 |
| AATTCACT | 0.249 |
| CGGTGACG | -0.0845 |
| ATTATCGA | 0.0687 |
| GACTACTA | 0.122 |
| AGGTGTAC | 0.0056 |
| ATCAATTC | 0.125 |
| TATTCCGA | 0.398 |
| CCTTGGGA | 0.021 |
| AAAATTCG | 0.279 |
| AAGCCACA | -0.0702 |
| ACCGACCT | -0.172 |
| ATTGAAAA | 0.289 |
| CGGAAGAG | -0.108 |
| CTACAAAC | 0.152 |
| ATAATTCG | 0.294 |
| CGTGTGAG | -0.225 |
| AGAACTAG | -0.084 |
| GTTCTGCA | -0.173 |
| CATAGGAA | 0.0524 |
| AGCGTTGC | -0.0711 |
| AGTGAATC | 0.0239 |

| Sequence | PBM E-score |
| --- | --- |
| ATACCTAA | 0.316 |
| CCTTACCA | -0.00851 |
| ACTATCCC | -0.24 |
| AGTTGTTC | 0.337 |
| CATCGAGC | -0.0235 |
| ATGGTCTC | -0.0831 |
| CAAAAGTA | 0.16 |
| ATATGATA | 0.347 |
| TGAACAAA | 0.284 |
| AGTAATTC | 0.318 |
| AATATTCA | 0.226 |
| AACTAATG | 0.29 |
| AAATTGTT | 0.317 |
| TAGAAGAA | 0.0772 |
| ATAAAATC | 0.226 |
| ATAAGGAA | 0.0859 |
| AGTTGCGG | 0.0698 |
| CATCTTCC | 0.0897 |
| CAGGCTGA | -0.237 |
| AGTTTTCC | 0.216 |
| CAAATTTA | 0.237 |
| GACATTAC | 0.164 |
| AGCTGCCG | -0.115 |
| AGTGCTAC | -0.0555 |
| AAGTTTAA | 0.139 |

| Sequence | PBM E-score |
| --- | --- |
| AAACTGGA | 0.0838 |
| AATTCCCA | 0.171 |
| ATTCGCCG | 0.0215 |
| AGGCAACT | 0.174 |
| AAGTAATA | 0.0769 |
| ATATTATG | 0.315 |
| TATTCTGA | 0.0151 |
| ACCATCTC | -0.0025 |
| CGCCCCAA | -0.118 |
| ACATGACC | -0.186 |
| ATATTACA | 0.256 |
| CAGGGAAC | 0.0159 |
| TTCCGGAA | 0.316 |
| TGTAATAA | 0.297 |
| CAATTTCA | 0.0349 |
| ATTTTACA | 0.0461 |
| CATTTCCG | 0.12 |
| GGATTAAA | 0.341 |
| ATTAATAC | 0.306 |
| CATGGTGA | 0.137 |
| CAGCAAAC | -0.0765 |
| AATTTTCT | 0.145 |
| ACATAATA | 0.247 |
| ACGAGGAC | -0.181 |
| GATTTTCA | 0.205 |
